Assay results as given in PMC7862700, “An all-to-all approach to the identification of sequence-specific readers for epigenetic DNA modifications on cytosine”.

Assays:
Assay in all cases: DAPPL (digital affinity profiling via proximity ligation, sequencing); 10 mM Tris-HCl pH 7.5, 50 mM NaCl, 1 mM DTT, 4% glycerol, room temperature, 30 min; GST-TFs on glutathione beads, 16-mer random dsDNA library, 0.1% formaldehyde crosslink after washing; high values mean tight binding
Conditions in all cases: protein: recombinant; tags: N-terminal GST; dsDNA, one strand shown
FEV = target: T1, FEV (Homo sapiens, UniProt Q99581 1-238)
T1 sequence: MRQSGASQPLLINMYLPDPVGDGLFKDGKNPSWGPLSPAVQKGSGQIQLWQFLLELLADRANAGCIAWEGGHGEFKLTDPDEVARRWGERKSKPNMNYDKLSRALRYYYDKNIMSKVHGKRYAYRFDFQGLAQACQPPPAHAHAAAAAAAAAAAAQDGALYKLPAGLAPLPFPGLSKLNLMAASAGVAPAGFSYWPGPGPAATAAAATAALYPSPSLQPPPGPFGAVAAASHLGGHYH
Procedure, shortened: (§1)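 A tag-only sample was pooled with DNA-barcoded human transcription factors that had been expressed in yeast as GST fusions and captured on glutathione beads. The pools were incubated for 30 min at room temperature with 200 nmole of a random double-stranded 16-mer DNA library in Tris/NaCl/DTT/glycerol buffer, then washed, crosslinked with 0.1% formaldehyde, proximity-ligated (BsaI/T4 ligase, 1 h, 37 °C), PCR-amplified and sequenced on an Illumina NextSeq500. Binding signal is each hexamer's read frequency for a factor divided by its frequency for the tag-only sample.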

ETV5 = ETV5 (Homo sapiens, UniProt P41161 1-510)
Sequence of ETV5 (P41161 whole entry): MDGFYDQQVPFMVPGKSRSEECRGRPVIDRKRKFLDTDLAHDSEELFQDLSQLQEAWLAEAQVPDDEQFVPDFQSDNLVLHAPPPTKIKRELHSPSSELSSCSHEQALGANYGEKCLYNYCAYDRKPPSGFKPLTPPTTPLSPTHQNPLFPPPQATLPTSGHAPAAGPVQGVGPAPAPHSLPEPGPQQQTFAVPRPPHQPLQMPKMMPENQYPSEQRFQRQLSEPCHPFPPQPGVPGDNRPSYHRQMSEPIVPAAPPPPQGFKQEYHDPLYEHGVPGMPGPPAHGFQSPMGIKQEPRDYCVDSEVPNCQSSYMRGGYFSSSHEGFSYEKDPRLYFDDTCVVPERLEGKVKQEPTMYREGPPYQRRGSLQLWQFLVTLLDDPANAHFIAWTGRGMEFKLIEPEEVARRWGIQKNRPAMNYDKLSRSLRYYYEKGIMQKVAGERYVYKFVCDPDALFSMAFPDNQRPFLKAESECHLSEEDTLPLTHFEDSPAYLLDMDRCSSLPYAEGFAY
Procedure, shortened: as §1

SPIC = target: T2, SPIC (Homo sapiens, UniProt Q8N5J4 1-248)
T2 sequence: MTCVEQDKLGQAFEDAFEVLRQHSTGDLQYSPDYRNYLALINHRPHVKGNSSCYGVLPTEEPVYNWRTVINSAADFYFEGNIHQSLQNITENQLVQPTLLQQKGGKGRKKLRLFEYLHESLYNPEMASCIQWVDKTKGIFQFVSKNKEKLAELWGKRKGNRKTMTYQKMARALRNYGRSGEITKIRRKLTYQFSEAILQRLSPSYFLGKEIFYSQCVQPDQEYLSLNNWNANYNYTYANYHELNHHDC
Procedure, shortened: as §1

ELF4 = ELF4 (Homo sapiens, UniProt Q99607 1-663)
Sequence of ELF4 (Q99607 whole entry): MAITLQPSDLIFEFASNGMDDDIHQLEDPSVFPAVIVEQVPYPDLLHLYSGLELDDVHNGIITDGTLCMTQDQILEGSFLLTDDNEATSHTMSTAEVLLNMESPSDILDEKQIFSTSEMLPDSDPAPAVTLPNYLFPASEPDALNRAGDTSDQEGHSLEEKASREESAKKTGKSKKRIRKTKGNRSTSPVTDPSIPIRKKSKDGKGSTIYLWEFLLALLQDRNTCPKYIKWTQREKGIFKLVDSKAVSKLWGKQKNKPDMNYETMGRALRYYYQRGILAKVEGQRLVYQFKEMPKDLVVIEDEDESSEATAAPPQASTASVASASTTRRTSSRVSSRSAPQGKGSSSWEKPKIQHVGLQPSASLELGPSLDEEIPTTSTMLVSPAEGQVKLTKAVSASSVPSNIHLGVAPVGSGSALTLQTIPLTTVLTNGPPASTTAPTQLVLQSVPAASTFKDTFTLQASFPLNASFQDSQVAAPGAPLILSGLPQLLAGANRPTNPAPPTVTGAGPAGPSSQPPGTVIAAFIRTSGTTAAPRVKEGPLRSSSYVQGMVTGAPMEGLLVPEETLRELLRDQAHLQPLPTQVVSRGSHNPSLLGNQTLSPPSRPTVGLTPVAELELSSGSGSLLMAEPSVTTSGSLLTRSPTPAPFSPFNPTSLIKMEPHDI
Procedure, shortened: as §1

ELK4 = target: T3, ELK4 (Homo sapiens, UniProt P28324-2 1-405)
T3 sequence: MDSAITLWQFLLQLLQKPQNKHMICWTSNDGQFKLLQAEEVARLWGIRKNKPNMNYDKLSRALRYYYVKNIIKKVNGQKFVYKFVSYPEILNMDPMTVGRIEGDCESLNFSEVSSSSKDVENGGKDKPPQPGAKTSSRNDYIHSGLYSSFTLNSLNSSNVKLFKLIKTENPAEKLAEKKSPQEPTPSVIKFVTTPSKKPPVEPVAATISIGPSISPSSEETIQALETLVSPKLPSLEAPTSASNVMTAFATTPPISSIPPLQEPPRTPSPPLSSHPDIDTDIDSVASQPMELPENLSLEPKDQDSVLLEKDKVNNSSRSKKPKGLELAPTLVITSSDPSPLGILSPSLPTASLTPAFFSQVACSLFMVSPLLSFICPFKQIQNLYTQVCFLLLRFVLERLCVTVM
Procedure, shortened: as §1

ETV2 = target: T4, ETV2 (Homo sapiens, UniProt O00321 1-342)
T4 sequence: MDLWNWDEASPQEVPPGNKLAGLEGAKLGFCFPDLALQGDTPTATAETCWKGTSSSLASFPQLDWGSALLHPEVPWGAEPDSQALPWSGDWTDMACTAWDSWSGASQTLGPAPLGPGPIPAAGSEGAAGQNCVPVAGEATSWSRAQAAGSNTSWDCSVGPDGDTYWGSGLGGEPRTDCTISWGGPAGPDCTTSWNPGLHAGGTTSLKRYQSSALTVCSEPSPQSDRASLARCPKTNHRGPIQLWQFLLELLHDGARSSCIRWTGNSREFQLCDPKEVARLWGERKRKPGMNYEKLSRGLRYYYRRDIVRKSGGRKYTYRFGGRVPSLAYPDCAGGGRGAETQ
Procedure, shortened: as §1

ELF3 = target: T5, ELF3 (Homo sapiens, UniProt P78545 1-371)
T5 sequence: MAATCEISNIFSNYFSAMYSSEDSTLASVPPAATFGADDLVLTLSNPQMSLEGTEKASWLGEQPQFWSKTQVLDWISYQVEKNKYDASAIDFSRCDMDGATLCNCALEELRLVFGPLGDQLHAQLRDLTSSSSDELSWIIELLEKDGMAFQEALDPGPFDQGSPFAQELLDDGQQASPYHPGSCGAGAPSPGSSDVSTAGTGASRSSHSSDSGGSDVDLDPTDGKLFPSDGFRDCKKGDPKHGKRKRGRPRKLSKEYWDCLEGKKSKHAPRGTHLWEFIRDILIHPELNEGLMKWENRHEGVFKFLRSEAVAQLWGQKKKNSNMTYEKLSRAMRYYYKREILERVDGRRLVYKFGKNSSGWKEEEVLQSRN
Procedure, shortened: as §1

ETV1 = ETV1 (Homo sapiens, UniProt P50549 1-477)
Sequence of ETV1 (P50549 whole entry): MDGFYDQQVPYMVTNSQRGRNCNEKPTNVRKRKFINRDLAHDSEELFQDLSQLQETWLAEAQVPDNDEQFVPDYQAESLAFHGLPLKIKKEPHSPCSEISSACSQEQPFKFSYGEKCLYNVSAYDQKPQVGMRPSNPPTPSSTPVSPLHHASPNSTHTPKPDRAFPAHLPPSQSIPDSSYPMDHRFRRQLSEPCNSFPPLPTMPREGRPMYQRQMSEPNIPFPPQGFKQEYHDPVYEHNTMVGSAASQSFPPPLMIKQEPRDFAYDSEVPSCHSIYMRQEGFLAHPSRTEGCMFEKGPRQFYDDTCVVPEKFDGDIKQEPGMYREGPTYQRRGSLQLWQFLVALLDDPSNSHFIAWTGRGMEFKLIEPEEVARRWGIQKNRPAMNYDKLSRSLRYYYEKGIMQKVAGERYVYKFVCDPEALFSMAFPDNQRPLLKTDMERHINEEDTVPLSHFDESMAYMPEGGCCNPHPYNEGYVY
Procedure, shortened: as §1

ERF = target: T6, ERF (Homo sapiens, UniProt P50548 1-548)
T6 sequence: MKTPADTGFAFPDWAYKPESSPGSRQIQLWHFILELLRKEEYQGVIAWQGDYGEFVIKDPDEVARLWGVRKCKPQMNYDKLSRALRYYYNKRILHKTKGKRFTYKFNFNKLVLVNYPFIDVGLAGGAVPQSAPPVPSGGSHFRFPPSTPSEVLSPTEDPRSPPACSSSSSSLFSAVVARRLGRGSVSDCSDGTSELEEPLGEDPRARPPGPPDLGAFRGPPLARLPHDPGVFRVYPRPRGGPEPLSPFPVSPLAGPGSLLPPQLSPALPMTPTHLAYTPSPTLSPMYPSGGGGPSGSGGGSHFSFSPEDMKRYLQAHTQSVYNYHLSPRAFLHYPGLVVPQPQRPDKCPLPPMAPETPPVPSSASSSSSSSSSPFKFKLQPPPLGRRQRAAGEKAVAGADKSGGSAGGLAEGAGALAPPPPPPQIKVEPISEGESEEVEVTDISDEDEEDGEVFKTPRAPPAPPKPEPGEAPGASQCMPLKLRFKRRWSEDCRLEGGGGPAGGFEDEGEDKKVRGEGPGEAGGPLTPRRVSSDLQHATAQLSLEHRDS
Procedure, shortened: as §1

ETV3L = target: T7, ETV3L (Homo sapiens, UniProt Q6ZN32 1-361)
T7 sequence: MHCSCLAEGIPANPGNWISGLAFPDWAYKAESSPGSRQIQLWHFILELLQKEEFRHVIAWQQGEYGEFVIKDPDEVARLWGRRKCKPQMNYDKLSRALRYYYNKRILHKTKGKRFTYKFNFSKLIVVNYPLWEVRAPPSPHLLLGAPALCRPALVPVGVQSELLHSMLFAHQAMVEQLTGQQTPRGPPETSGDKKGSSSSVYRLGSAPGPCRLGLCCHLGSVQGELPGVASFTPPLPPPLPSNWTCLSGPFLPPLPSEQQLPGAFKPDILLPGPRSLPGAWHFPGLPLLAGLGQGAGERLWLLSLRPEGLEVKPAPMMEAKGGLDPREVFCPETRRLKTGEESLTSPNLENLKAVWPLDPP
Procedure, shortened: as §1

ETS2 = target: T8, ETS2 (Homo sapiens, UniProt P15036 1-469)
T8 sequence: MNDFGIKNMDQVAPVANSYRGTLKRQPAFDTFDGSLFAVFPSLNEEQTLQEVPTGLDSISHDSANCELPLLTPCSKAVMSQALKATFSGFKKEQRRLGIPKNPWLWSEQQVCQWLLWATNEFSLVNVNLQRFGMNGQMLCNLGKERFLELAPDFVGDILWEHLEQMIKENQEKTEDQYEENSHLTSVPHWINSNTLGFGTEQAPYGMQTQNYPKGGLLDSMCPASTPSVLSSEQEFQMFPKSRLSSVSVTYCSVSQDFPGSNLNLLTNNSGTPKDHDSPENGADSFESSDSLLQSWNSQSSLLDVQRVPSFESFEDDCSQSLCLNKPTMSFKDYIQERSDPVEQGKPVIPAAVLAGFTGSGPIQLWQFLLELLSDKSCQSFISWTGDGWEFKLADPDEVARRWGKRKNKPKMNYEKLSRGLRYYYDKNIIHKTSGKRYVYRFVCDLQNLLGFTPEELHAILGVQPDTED
Procedure, shortened: as §1

SPDEF = target: T9, SPDEF (Homo sapiens, UniProt O95238 1-335)
T9 sequence: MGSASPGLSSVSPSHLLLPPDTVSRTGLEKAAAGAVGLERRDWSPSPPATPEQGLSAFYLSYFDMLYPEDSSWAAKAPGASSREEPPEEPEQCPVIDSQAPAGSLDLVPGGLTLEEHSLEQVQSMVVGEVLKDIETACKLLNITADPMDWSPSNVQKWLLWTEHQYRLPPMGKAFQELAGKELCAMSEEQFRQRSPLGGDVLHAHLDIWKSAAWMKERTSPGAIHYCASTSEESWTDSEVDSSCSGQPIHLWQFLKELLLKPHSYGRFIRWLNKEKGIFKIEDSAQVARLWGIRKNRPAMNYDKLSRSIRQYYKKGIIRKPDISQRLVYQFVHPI
Procedure, shortened: as §1

ETV7 = target: T10, ETV7 (Homo sapiens, UniProt Q9Y603 1-341)
T10 sequence: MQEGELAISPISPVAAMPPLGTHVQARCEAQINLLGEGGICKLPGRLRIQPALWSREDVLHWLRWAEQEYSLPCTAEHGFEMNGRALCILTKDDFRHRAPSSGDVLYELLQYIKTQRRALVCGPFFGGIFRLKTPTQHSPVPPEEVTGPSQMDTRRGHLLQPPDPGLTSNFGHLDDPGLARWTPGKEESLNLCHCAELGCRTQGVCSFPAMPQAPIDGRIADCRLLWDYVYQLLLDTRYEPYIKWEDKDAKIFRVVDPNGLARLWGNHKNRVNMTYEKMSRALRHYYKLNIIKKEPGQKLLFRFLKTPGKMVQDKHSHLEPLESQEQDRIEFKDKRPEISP
Procedure, shortened: as §1

ELF5 = target: T11, ELF5 (Homo sapiens, UniProt Q9UKW6-2 1-255)
T11 sequence: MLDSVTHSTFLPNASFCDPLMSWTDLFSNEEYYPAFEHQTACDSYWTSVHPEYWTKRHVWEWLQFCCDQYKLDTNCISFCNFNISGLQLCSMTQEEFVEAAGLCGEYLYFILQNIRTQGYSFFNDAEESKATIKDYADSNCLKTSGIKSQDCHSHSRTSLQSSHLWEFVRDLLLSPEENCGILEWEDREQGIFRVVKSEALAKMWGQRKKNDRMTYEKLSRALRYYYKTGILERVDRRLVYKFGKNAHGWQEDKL
Procedure, shortened: as §1

ETV3 = target: T12, ETV3 (Homo sapiens, UniProt P41162-2 1-143)
T12 sequence: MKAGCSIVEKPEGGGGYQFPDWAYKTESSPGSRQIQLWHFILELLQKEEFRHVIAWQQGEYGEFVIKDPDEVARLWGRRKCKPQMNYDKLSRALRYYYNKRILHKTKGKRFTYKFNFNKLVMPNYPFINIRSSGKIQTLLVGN
Procedure, shortened: as §1

ETV6 = ETV6 (Homo sapiens, UniProt P41212 1-452)
Sequence of ETV6 (P41212 whole entry): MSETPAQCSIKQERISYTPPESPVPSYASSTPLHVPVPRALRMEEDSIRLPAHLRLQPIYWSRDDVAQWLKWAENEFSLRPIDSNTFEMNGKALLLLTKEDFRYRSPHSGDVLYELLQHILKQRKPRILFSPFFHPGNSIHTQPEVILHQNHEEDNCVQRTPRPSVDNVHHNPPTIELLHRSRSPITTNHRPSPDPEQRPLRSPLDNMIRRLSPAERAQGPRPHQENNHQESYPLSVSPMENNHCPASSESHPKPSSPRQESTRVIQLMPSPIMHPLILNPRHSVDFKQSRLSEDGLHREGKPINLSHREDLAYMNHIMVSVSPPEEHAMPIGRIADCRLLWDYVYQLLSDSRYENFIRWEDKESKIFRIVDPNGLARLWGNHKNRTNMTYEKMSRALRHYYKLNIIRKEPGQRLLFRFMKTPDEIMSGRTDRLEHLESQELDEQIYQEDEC
Procedure, shortened: as §1

Row | Sequence | binding signal (FEV) | binding signal (ETV5) | binding signal (SPIC) | binding signal (ELF4) | binding signal (ELK4) | binding signal (ETV2) | binding signal (ELF3) | binding signal (ETV1) | binding signal (ERF) | binding signal (ETV3L) | binding signal (ETS2) | binding signal (SPDEF) | binding signal (ETV7) | binding signal (ELF5) | binding signal (ETV3) | binding signal (ETV6)
1 | TGGCAG | 1.18 fold enrichment (6-mer frequency, TF over GST control) | 1.07 fold enrichment (6-mer frequency, TF over GST control) | 1.05 fold enrichment (6-mer frequency, TF over GST control) | 1.02 fold enrichment (6-mer frequency, TF over GST control) | 1.01 fold enrichment (6-mer frequency, TF over GST control) | 1.29 fold enrichment (6-mer frequency, TF over GST control) | 1.02 fold enrichment (6-mer frequency, TF over GST control) | 1.05 fold enrichment (6-mer frequency, TF over GST control) | 1.11 fold enrichment (6-mer frequency, TF over GST control) | 1.12 fold enrichment (6-mer frequency, TF over GST control) | 1.05 fold enrichment (6-mer frequency, TF over GST control) | 1.05 fold enrichment (6-mer frequency, TF over GST control) | 1.04 fold enrichment (6-mer frequency, TF over GST control) | 1.09 fold enrichment (6-mer frequency, TF over GST control) | 1.16 fold enrichment (6-mer frequency, TF over GST control) | 1.09 fold enrichment (6-mer frequency, TF over GST control)
2 | GAAGTG | 1.88 fold enrichment (6-mer frequency, TF over GST control) | 1.73 fold enrichment (6-mer frequency, TF over GST control) | 2.01 fold enrichment (6-mer frequency, TF over GST control) | 1.6 fold enrichment (6-mer frequency, TF over GST control) | 1.32 fold enrichment (6-mer frequency, TF over GST control) | 1.65 fold enrichment (6-mer frequency, TF over GST control) | 1.65 fold enrichment (6-mer frequency, TF over GST control) | 1.86 fold enrichment (6-mer frequency, TF over GST control) | 1.48 fold enrichment (6-mer frequency, TF over GST control) | 1.53 fold enrichment (6-mer frequency, TF over GST control) | 1.55 fold enrichment (6-mer frequency, TF over GST control) | 1.47 fold enrichment (6-mer frequency, TF over GST control) | 1.7 fold enrichment (6-mer frequency, TF over GST control) | 1.79 fold enrichment (6-mer frequency, TF over GST control) | 1.75 fold enrichment (6-mer frequency, TF over GST control) | 1.93 fold enrichment (6-mer frequency, TF over GST control)
3 | CATGGT | 1.08 fold enrichment (6-mer frequency, TF over GST control) | 1.24 fold enrichment (6-mer frequency, TF over GST control) | 1.39 fold enrichment (6-mer frequency, TF over GST control) | 1.32 fold enrichment (6-mer frequency, TF over GST control) | 1.32 fold enrichment (6-mer frequency, TF over GST control) | 1.13 fold enrichment (6-mer frequency, TF over GST control) | 1.35 fold enrichment (6-mer frequency, TF over GST control) | 1.29 fold enrichment (6-mer frequency, TF over GST control) | 1.24 fold enrichment (6-mer frequency, TF over GST control) | 1.27 fold enrichment (6-mer frequency, TF over GST control) | 1.25 fold enrichment (6-mer frequency, TF over GST control) | 1.13 fold enrichment (6-mer frequency, TF over GST control) | 1.16 fold enrichment (6-mer frequency, TF over GST control) | 1.16 fold enrichment (6-mer frequency, TF over GST control) | 1.25 fold enrichment (6-mer frequency, TF over GST control) | 1.2 fold enrichment (6-mer frequency, TF over GST control)
